Measurements: PubChem BioAssay
Activity calls are given as the source filed them.

Assays:
[1] = tested on: PRMT1 (protein arginine N-methyltransferase 1); assay: PRMT1 binders on small-molecule microarrays, primary screen, biochemical, small-molecule microarray, 635 nm fluorescence (AID 1088); conditions: small-molecule microarray binding, higher = more signal;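 note: binding of Prmt1 protein to compounds spotted on small-molecule microarray slides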
[2] = yeast growth modulation, basal conditions, primary screen, YJM789 clinical isolate, OD600, 24 h (AID 1089);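 note: growth of clinical yeast isolate S. cerevisiae YJM 789 seeded 1000 cells per well; test concentration not given here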; conditions: S. cerevisiae YJM789 growth, higher = more signal, called active from +8 up or from −8 down
[3] = fission yeast growth modulation, primary screen, strain 972, OD600, 24 h, no modulator (AID 1090);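 note: basal condition with compound alone and no growth modifier present; test concentration not given here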; conditions: S. pombe 972 growth, higher = more signal, called active from +8 up or from −8 down
[4] = S. cerevisiae growth modulation with rapamycin, primary screen, strain BY4716, OD600, 96 h (AID 1091); conditions: higher = more signal, called active from +8 up or from −8 down; note: test concentration not given here
[5] = molecular target: Torsin-1A-interacting protein 2 (Homo sapiens) (UniProt Q8NFQ8); assay: LULL1 binders on small-molecule microarray, primary screen, cell lysate, human LULL1 lysate, 635/667 nm fluorescence (AID 1092); conditions: hLULL1 lysate binding, 635 nm fluorescence, higher = more signal;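 note: probe is lysate of COS7 cells overexpressing human LULL1; score merges per-feature 667 nm fluorescence with signal-to-noise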
[6] = E. coli growth modulation, two-sided OD650, primary screen, E. coli filamentation project, strain DRC41, 24 h (AID 1093); conditions: OD650, 24 h, higher = more signal, called active from +8 up or from −8 down;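 note: MC1000 strain lacking acrAB efflux and sulA so SOS filamentation is blocked; test concentration not given here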
[7] = small-molecule microarray binders of probe aLefty2, primary screen, biochemical, biotinylated probe, 635/667 nm fluorescence (AID 1094); conditions: higher = more signal;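 note: score merges spot fluorescence near 667 nm with spot signal-to-noise ratio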
[8] = tested on: Noggin (protein binding on small-molecule microarray); assay: Noggin binders on small-molecule microarray, primary screen, biochemical, 635/667 nm fluorescence (AID 1095); conditions: 635 nm fluorescence, higher = more signal;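 note: score merges 667 nm feature fluorescence with signal to noise over triplicate slides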
[9] = molecular target: Neurogenic locus notch homolog protein 3 (Homo sapiens) (UniProt Q9UM47); assay: NOTCH3 binders on small-molecule microarray, primary screen, biochemical, 635/667 nm fluorescence (AID 1096); conditions: NOTCH3 binding, 635 nm fluorescence, higher = more signal
[10] = small-molecule microarray binders of probe aEGFR, primary screen, biochemical, biotinylated probe, 635/667 nm fluorescence (AID 1097); conditions: higher = more signal;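 note: probe is a biotinylated anti-EGFR antibody binding compounds printed on slides; score combines fluorescence near 667 nm and signal to noise of each spot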
[11] = tested on: Plasmodium falciparum Sir2 (PF13_0152, Sir2A); assay: pfSir2 binders on small-molecule microarrays, primary screen, biochemical, small-molecule microarray, 635 nm fluorescence (AID 1098); conditions: small-molecule microarray binding, fluorescence 635 nm; higher = more signal;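 note: score merges spot fluorescence intensity with its signal-to-noise ratio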
[12] = small-molecule microarray binders of probe aDKK1, primary screen, biochemical, biotinylated probe, 635/667 nm fluorescence (AID 1099); conditions: higher = more signal;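 note: score merges 667nm spot fluorescence with signal to noise across triplicate slides; reference of the scale not given here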
[13] = small-molecule microarray binders of probe aCHRDL2, primary screen, biochemical, biotinylated probe, 635/667 nm fluorescence (AID 1100); conditions: higher = more signal
[14] = splicing luciferase reporter signal modulators, primary screen, spliceosome inhibition project, cell-based, HEK293, splice +/- reporter (AID 1101); conditions: luminescence, 24 h, higher = more signal, called active from +8 up or from −8 down;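 note: HEK293 cells carrying a splicing-competent luciferase reporter gene; test concentration not given here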
[15] = molecular target: Fibroblast growth factor 10 (Homo sapiens) (UniProt O15520); assay: FGF10 binders on small-molecule microarrays, primary screen, biochemical, small-molecule microarray, 635 nm fluorescence (AID 1102); conditions: FGF10 binding, fluorescence 635 nm, higher = more signal
[16] = tested on: glycogen synthase kinase-3 (GSK3A per assay name; protocol says GSK3B); assay: GSK3 binders on small-molecule microarrays, primary screen, biochemical, small-molecule microarray, 635 nm fluorescence, GSK3A (AID 1103); conditions: small-molecule microarray binding, fluorescence 635 nm; higher = more signal; note: the record names both GSK3A and GSK3B
[17] = molecular target: Epidermal growth factor receptor (Homo sapiens) (UniProt P00533); assay: EGFR binders on small-molecule microarrays, primary screen, biochemical, small-molecule microarray, 635 nm fluorescence (AID 1104); conditions: EGFR binding, higher = more signal;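 note: score merges 667 nm emission intensity with spot signal to noise over triplicate slides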
[18] = molecular target: Follistatin-related protein 3 (Homo sapiens) (UniProt O95633); assay: FSTL3 binders on small-molecule microarrays, primary screen, biochemical, small-molecule microarray, 635 nm fluorescence (AID 1105); conditions: FSTL3 binding, higher = more signal;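 note: score merges emission near 667 nm and signal to noise per printed spot across three slides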
[19] = molecular target: Dickkopf-related protein 1 (Homo sapiens) (UniProt O94907); assay: DKK1 binders on small-molecule microarrays, primary screen, biochemical, small-molecule microarray, 635 nm fluorescence scan (AID 1106); conditions: DKK1 binding, higher = more signal;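 note: score merges emission near 667 nm with signal to noise over three replicate slides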
[20] = tested on: Inhibin beta A chain (activin A); assay: INHBA (activin A) binders on microarrays, primary screen, biochemical, small-molecule microarray, 635 nm fluorescence scan (AID 1107); conditions: small-molecule microarray binding, higher = more signal;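 note: mouse activin A protein probed at 4.33 µg/mL on printed slides; score merges bound-protein fluorescence near 667 nm with spot signal-to-noise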

Chain of Epidermal growth factor receptor (Homo sapiens) (P00533 whole entry, looked up): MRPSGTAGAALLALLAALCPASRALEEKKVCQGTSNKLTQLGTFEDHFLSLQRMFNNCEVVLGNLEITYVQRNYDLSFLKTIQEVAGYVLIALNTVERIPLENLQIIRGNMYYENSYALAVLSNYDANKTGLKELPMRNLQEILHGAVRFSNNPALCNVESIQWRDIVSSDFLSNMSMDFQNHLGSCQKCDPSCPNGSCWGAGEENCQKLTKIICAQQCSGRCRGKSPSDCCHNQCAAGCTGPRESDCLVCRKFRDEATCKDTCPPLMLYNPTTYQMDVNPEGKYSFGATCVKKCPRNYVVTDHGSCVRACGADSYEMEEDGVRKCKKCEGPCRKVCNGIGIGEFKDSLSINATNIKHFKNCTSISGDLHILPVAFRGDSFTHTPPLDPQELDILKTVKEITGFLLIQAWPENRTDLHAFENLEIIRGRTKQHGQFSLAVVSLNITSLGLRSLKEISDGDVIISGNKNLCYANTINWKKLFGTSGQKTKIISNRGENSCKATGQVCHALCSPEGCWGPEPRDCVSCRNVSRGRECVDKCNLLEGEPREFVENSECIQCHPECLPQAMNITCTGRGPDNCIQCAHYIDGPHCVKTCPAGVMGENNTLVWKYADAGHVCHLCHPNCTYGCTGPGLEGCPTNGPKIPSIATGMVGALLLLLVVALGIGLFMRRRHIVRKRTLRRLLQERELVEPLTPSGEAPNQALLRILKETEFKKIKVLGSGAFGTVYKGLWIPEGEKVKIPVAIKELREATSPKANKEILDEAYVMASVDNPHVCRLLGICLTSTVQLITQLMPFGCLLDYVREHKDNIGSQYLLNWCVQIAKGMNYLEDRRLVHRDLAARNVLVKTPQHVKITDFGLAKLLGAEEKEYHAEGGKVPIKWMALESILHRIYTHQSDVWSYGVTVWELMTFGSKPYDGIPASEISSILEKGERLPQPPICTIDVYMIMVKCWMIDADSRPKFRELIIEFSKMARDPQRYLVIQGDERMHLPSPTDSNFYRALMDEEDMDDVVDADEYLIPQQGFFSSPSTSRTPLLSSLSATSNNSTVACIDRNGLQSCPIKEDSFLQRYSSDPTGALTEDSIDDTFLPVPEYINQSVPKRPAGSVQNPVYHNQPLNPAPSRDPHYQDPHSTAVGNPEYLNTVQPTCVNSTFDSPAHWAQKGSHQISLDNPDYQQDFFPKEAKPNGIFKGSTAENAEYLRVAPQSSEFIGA
Chain of Fibroblast growth factor 10 (Homo sapiens) (O15520 whole entry, looked up): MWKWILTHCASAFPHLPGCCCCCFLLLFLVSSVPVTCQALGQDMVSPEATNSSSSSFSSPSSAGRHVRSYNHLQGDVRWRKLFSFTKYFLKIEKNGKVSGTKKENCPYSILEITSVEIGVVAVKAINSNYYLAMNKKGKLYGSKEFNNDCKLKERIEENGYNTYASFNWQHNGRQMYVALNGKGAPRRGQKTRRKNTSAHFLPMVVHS
Chain of Neurogenic locus notch homolog protein 3 (Homo sapiens) (Q9UM47 whole entry, looked up): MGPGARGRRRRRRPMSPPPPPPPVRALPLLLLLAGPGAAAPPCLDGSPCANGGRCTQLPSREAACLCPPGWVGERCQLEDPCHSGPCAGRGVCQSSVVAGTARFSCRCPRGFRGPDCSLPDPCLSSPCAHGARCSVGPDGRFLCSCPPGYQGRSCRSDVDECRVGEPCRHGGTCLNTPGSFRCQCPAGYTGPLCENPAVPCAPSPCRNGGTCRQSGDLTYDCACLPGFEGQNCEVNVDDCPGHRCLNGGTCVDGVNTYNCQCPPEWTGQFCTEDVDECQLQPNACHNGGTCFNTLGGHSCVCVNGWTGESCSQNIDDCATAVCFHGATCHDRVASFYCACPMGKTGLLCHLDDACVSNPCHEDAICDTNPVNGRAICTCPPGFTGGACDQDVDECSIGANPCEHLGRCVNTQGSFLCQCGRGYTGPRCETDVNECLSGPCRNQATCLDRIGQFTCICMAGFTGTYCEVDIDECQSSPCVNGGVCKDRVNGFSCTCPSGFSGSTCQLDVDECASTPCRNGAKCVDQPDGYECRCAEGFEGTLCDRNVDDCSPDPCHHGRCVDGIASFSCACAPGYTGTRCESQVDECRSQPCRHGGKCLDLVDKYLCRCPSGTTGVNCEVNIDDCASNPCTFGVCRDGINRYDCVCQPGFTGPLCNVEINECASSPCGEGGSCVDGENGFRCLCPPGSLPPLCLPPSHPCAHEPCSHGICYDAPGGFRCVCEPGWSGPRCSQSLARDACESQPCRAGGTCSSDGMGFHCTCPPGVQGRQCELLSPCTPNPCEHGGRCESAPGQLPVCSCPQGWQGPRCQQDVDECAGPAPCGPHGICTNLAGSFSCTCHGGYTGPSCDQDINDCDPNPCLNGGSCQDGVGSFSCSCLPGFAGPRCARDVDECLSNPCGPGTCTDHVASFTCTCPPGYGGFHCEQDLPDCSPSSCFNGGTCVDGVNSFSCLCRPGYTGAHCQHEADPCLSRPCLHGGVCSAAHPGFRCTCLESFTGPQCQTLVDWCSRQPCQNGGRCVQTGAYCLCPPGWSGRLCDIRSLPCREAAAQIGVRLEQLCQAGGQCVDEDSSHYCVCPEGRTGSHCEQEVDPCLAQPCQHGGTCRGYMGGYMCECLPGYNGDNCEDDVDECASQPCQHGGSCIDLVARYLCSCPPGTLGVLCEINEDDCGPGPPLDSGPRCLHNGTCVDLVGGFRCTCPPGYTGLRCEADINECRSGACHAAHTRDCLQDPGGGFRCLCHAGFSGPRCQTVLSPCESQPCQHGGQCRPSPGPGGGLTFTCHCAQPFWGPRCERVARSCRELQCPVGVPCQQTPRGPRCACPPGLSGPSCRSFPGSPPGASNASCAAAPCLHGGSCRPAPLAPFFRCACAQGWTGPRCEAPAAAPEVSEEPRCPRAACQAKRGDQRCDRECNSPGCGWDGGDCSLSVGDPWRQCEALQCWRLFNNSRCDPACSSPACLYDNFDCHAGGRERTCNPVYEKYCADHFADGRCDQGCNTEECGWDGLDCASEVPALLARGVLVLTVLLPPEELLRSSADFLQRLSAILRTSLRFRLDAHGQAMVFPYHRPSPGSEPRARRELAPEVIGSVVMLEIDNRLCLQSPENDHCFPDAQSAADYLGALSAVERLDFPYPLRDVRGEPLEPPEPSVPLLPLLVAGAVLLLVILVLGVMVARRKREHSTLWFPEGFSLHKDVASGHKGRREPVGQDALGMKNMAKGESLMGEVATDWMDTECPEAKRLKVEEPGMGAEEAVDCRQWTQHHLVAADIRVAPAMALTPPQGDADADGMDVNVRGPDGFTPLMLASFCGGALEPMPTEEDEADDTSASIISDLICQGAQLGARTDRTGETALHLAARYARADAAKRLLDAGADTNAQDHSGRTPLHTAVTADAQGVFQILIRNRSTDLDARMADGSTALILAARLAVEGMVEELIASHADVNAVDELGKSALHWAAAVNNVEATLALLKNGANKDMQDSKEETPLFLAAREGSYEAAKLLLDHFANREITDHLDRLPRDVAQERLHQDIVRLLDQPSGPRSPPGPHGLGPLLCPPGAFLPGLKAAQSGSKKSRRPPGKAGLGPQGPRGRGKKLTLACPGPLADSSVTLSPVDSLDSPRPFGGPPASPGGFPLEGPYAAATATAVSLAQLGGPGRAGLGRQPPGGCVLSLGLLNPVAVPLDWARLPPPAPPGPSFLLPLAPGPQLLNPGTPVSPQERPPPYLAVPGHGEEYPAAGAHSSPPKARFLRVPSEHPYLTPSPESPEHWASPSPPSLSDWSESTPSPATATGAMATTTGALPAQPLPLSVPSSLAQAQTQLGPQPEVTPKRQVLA
Chain of Torsin-1A-interacting protein 2 (Homo sapiens) (Q8NFQ8 whole entry, looked up): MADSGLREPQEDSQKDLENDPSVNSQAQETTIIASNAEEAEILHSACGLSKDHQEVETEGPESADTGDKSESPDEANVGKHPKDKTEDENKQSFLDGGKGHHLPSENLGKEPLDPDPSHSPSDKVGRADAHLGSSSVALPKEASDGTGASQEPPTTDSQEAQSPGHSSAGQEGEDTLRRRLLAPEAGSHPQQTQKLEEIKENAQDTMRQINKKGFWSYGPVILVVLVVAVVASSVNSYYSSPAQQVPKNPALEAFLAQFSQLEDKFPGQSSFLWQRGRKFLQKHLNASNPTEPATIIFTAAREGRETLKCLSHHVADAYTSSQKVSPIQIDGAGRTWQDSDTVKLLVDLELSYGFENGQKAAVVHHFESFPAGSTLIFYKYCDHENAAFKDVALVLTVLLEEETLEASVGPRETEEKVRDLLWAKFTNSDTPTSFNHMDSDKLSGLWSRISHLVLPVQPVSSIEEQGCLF
Chain of Follistatin-related protein 3 (Homo sapiens) (O95633 whole entry, looked up): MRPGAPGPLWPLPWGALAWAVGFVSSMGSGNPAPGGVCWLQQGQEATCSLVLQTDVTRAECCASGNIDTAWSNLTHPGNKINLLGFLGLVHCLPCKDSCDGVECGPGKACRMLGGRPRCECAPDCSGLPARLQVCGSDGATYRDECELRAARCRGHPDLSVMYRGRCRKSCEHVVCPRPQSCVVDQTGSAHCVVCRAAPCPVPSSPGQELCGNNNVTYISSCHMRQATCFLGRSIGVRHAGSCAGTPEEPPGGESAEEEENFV
Chain of Dickkopf-related protein 1 (Homo sapiens) (O94907 whole entry, looked up): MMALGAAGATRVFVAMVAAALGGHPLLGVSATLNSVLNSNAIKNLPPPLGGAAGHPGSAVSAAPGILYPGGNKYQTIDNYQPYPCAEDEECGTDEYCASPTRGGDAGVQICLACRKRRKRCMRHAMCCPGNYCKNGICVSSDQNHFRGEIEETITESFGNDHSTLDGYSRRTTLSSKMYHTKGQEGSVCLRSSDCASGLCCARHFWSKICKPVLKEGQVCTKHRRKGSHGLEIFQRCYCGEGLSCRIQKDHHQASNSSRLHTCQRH

Compound	composite z-score [1]	z-score [2]	z-score [3]	z-score [4]	composite z-score [5]	z-score [6]	composite z-score [7]	composite z-score [8]	composite z-score [9]	composite z-score [10]	composite z-score [11]	composite z-score [12]	composite z-score [13]	z-score [14]	composite z-score [15]	composite z-score [16]	composite z-score [17]	composite z-score [18]	composite z-score [19]	composite z-score [20]
C#CCCCON=C1C[C@@H](O)[C@@H](O)[C@@H]2[C@@H]3C(=O)N([C@@H](C)c4ccccc4)C(=O)[C@@H]3CC[C@H]12	0.37	0.45 (inactive)	0.347 (inactive)	-0.418 (inactive)	0.773	0.229 (inactive)	0.0008	0.573	0.999	0.207	0.933	-0.253	-0.483	-1.28 (inactive)	0.478	0.283	0.474	0.921	0.618	0.551
CC(=O)OC[C@H]1O[C@H](CCON=C[C@@H](C)[C@H](OCc2ccccc2)C(C)C)C=C[C@@H]1OC(C)=O	1.12	-0.283 (inactive)	-0.205 (inactive)	-0.3 (inactive)	-0.169	-0.608 (inactive)	-0.138	0.559	0.226	-0.0093	0.343	-0.36	-0.743	0.244 (inactive)	0.2	0.608	0.365	0.274	0.564	-0.0819
CC[C@@H](c1ccccc1)n1c(=O)n2n(c1=O)[C@H]1[C@H](O)[C@@H]3O[C@@H]3C(=NOCC=C(C)CCC=C(C)C)[C@H]1CC2	1.23	0.676 (inactive)	0.052 (inactive)	1.28 (inactive)	1.54	-0.327 (inactive)	-0.137	1.33	0.955	0.14	0.785	-0.156	-0.359	1.95 (inactive)	0.524	0.412	0.446	1.27	0.916	0.619
COC(=O)C1=C(C)N(Cc2ccccc2)[C@]23O[C@](C(=O)OC)(C(=O)N2[C@@H]1c1ccccc1)[C@H]1CCOC(=O)[C@H]13	0.33	0.828 (inactive)	0.494 (inactive)	1.71 (inactive)	0.257	0.308 (inactive)	-0.0638	0.648	1.07	-0.0152	0.539	0.057	-0.733	-0.236 (inactive)	1.1	0.466	0.482	0.63	0.971	0.521
CCN1C(=O)[C@H]2[C@H]3[C@H](O)[C@H](O)CC(=NOC(C)CN4CCCCc5nc(C)c(C)cc54)[C@@H]3CC[C@H]2C1=O (stereo not given in full)	0.708	0.12 (inactive)	0.634 (inactive)	0.403 (inactive)	-0.414	1.03 (inactive)	-0.0977	0.732	0.398	0.126	0.438	-0.206	-0.667	0.279 (inactive)	0.471	0.606	0.78	0.756	0.78	0.834
C=C(/C(=C/C[C@H](OC(C)=O)c1ccc(OCCO)cc1)c1cnc2ccccc2c1)C(C)C	1.44	-1.75 (inactive)	-2.26 (inactive)	-1.03 (inactive)	1.67	1.19 (inactive)	-0.062	1.58	1.1	-0.204	0.659	-0.523	-0.611	-0.494 (inactive)	1.49	0.939	0.333	1.48	0.658	1.64
COCCOC(=O)N1C(=O)[C@@]2(c3cc(C#Cc4ccc(OC)cc4)ccc31)[C@H](c1ccc(O)cc1)N1[C@H](c3ccccc3)[C@H](c3ccccc3)OC(=O)[C@H]1[C@@H]2C(N)=O	1.55	0.0655 (inactive)	-0.118 (inactive)	-0.0092 (inactive)	2.93	0.04 (inactive)	-0.145	0.977	1.1	0.0026	1.49	-0.0422	-0.21	-1.95 (inactive)	1.1	1.25	0.655	1.4	0.56	0.213
CCOC(=O)CCN1C(=O)[C@H]2[C@H]3[C@H](O)[C@H](O)CC(=NOCc4ccccc4)[C@@H]3CC[C@H]2C1=O	0.454	-0.14 (inactive)	0.116 (inactive)	-0.664 (inactive)	0.175	-0.961 (inactive)	-0.147	0.676	1	-0.0597	0.174	-0.206	-0.608	0.0671 (inactive)	0.526	0.597	0.641	0.749	0.4	0.0727
Cc1cc2c(c(=O)o1)[C@H](O)[C@H]1O[C@H]1C2=O	0.527	0.228 (inactive)	-4.24 (inactive)	-0.643 (inactive)	-0.186	-1.02 (inactive)	-0.0569	0.651	0.312	-0.0007	0.412	-0.178	-0.245	-0.331 (inactive)	0.88	0.191	0.0205	-0.139	-0.0438	0.623
COC(=O)CC=C[C@@H](C)[C@@H](C=NO[C@H](C)c1cn([C@@H]2COC[C@H]2O)nn1)OC	1.35	0.212 (inactive)	0.189 (inactive)	-0.266 (inactive)	0.965	0.135 (inactive)	-0.156	0.359	0.484	0.0009	0.626	-0.43	-0.611	0.605 (inactive)	0.739	0.617	0.856	1.06	0.492	-0.335
